In the library only some 2.2% were active in any assay of this set; here they are far more common.
VLA-4 inh: inhibition in a human VLA-4 binding assay | P13612 | VLA-4 expressing cells, ligand binding flow cytometry | inhibition, % (about 7 µM as worked out from the volumes in the protocol) | 0.2% of 330,000 active | AID 2557; in the data active = inhibition above about 50%
GASC-1 inh: blocks human GASC-1 demethylase activity; inhibition, % at 2.35 µM; GST-JMJD2C(1-420) H3K9me3 demethylation, DELFIA europium; Q9H3R0; 0.069% of 330,000 active;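 active = more than half of a compound's replicate wells show inhibition beyond 50%, single wells judged on their own value; inconclusive = some, but no more than half, of replicates pass 50% inhibition; inactive = no replicate passes 50% inhibition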;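 also: signal counts dimethyl H3K9 product captured on neutravidin plate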
Target sequence (Q9H3R0 1-420 limits assumed): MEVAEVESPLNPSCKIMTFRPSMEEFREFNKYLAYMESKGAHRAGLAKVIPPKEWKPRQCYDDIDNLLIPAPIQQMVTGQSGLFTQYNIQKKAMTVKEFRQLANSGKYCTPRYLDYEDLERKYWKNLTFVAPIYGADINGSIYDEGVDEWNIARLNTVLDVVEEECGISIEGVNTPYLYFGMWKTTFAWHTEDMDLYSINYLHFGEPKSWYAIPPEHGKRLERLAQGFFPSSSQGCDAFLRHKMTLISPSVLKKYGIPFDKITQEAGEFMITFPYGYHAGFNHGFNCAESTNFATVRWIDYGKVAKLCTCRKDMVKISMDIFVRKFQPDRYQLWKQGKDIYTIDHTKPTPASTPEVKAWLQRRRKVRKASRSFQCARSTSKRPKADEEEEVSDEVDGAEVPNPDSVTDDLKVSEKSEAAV
Granule exo inh: lytic granule exocytosis inhibition; 0.66% of 360,000 active; TALL-104 LAMP-1 surface exposure, flow cytometry; cells stimulated with thapsigargin and PMA; inhibition, % at 10 µM;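 active = inhibition above about 55%, limit read from the data; inconclusive = no clear call, values can overlap the other calls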
HTR2A ag: mouse HTR2A agonism via beta-arrestin recruitment; CHO-K1 mHTR2A beta-arrestin complementation, luminescence; percent of 30 µM serotonin response; AID 624169; 0.66% of 360,000 active; activation, % at 7.6 µM;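 active = activation above a run cutoff, the mean activation of all tested compounds plus 3 SD, cut at about 14% in these data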
V-ATPase pHluor: yeast V-ATPase proton transport regulation by pHLuorin | response, % at 10 µM | 0.37% of 350,000 active | S. cerevisiae, pHLuorin cytosolic pH fluorescence; in the data active = response mostly above about 7.3%, no sharp cut-off; inactive = mostly below about 5.4%; also: actives read high
MEX-5 binding: C. elegans MEX-5 TCR-2 RNA binding activity; Q9XUB2; MEX-5/FITC-TCR2 RNA binding, fluorescence polarization; stronger effect = lower value; activity score (negative = inhibition of binding), % at 10 µM; 0.38% of 300,000 active; AID 1832;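 active = inhibition past about -25% in most replicates, and total fluorescence under double the plate's negative control median, limit read from the data; inconclusive = replicates evenly split on the limit, or fluorescence at least double controls; inactive = too little inhibition in most replicates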
Large screens that a line does not name were inactive; ! = repeats disagree.

N#CC(C#N)=Cc1ccc(N2CCOCC2)cc1	MEX-5 binding -27
CC(C)[C@H]1C(=O)N2CCC[C@H]2[C@]2(O)O[C@](NC(=O)[C@@H]3C=C4c5cccc6[nH]cc(c56)C[C@H]4N(C)C3)(C(C)C)C(=O)N12	HTR2A ag 49 (no result: MEX-5 binding)
O=C1NC(=O)N(CCc2ccc(F)cc2)C(=O)/C1=C/c1ccco1	none
COC(=O)Cn1cc(/C=C2\C(=O)NC(=O)N(c3ccc(OC)cc3)C2=O)c2ccccc21	MEX-5 binding -54
CCOC(=O)[C@@]1(C#N)C(c2ccc(Cl)c(Cl)c2)[C@H](C(N)=O)N2C=C(C(C)=O)C=C[C@H]21 (some centres not stated)	MEX-5 binding -56
OC(COCc1ccc(Cl)cc1)CN1CC=C(c2ccccc2)CC1 (configuration not stated)	HTR2A ag 19!
CCOC(=O)NC1CCc2cc(OC)c(OC)c(OC)c2-c2ccc(OC)c(=O)cc21 (configuration not stated)	none (no result: VLA-4 inh, GASC-1 inh, MEX-5 binding)
CNCC[C@@H](Oc1ccc(C(F)(F)F)cc1)c1ccccc1	none (no result: MEX-5 binding)
COc1ccc(N2C(=O)NC(=O)/C(=C\c3cn(C)c4ccccc34)C2=O)cc1	MEX-5 binding -39
O=C(O)Cn1cc(/C=C2\C(=O)NC(=O)N(c3ccc(F)cc3)C2=O)c2ccccc21	MEX-5 binding -42 (no result: Granule exo inh, HTR2A ag, V-ATPase pHluor)
COc1ccc(CN2C(=O)NC(=O)/C(=C/c3ccc([N+](=O)[O-])s3)C2=O)cc1	V-ATPase pHluor 133
Cc1ccc(N2C(=O)/C(=C/c3ccc(CN(CCC#N)S(C)(=O)=O)o3)C(=O)NC2=S)cc1	MEX-5 binding -50
O=C(N/N=C/c1c(O)n(Cc2ccccc2)c(=O)[nH]c1=O)c1ccccc1O	MEX-5 binding -36
O=C1NC(=O)N(CCc2ccc(F)cc2)C(=O)/C1=C/c1cccs1	Granule exo inh 80
CC(C)[C@H](NC(=O)N1C[C@H]2C[C@@H](C1)c1cccc(=O)n1C2)C(=O)Nc1ccccc1F	none
COC(=O)[C@@]1(C#N)[C@@H]2C=CC(C(C)=O)=CN2[C@@H](C(N)=O)[C@@H]1c1ccc(F)cc1	MEX-5 binding -57
O=C1NC(=S)NC(=O)C1=Cc1cccn1-c1ccc(O)cc1	GASC-1 inh inconclusive (no result: VLA-4 inh)
CCC(=NCc1ccco1)c1c(O)n(-c2ccc(Cl)cc2)c(=O)[nH]c1=O	none (no result: GASC-1 inh, MEX-5 binding)
COCCNC(=O)Cn1cc(/C=C2\C(=O)NC(=O)N(c3cccc(C)c3C)C2=O)c2ccccc21	MEX-5 binding inconclusive
COCCNC(=O)Cn1cc(/C=C2\C(=O)NC(=O)N(c3ccccc3F)C2=O)c2ccccc21	MEX-5 binding -86
COCCCNC(=O)Cn1cc(/C=C2\C(=O)NC(=O)N(c3ccccc3F)C2=O)c2ccccc21	Granule exo inh inconclusive, MEX-5 binding inconclusive
Cc1cc(C)cc(OCCOc2cccc(C=C3C(=O)NC(=O)NC3=O)c2)c1	GASC-1 inh 68
Oc1ccccc1-[n+]1c(-c2ccccc2)cc(-c2ccccc2)c(O)c1-c1ccccc1	Granule exo inh 74
O=[N+]([O-])c1cc(S(=O)(=O)c2ccc(O)c([N+](=O)[O-])c2)ccc1O	MEX-5 binding -36
C1CC2OC2CC1C1CO1 (configuration not stated)	none (no result: MEX-5 binding)
O=[N+]([O-])c1cccc(O)c1	none (no result: MEX-5 binding)
COc1ccc(C2=NCC(=S)Nc3ccc(Cl)cc32)cc1OC	none
C=CCn1c(O)c(/C=C/C=Nc2ccccc2)c(=O)[nH]c1=O	MEX-5 binding -26
CCOC(=O)c1cc(CC)sc1/N=C/c1c(O)[nH]c(=S)[nH]c1=O	MEX-5 binding -29
CCN1/C(=C\C=C\C2=[N+](CC)c3ccccc3C2(C)C)C(C)(C)c2ccccc21	Granule exo inh 85, MEX-5 binding inconclusive (no result: VLA-4 inh)
CN1Cc2c(c(C#N)c(N)n(C)c2=S)CC1(C)C	MEX-5 binding -48
O=C1NC(=O)N(Cc2ccc(F)cc2)C(=O)/C1=C\c1ccc([N+](=O)[O-])s1	V-ATPase pHluor 101
COc1ccc(-c2nn(Cc3ccccc3)cc2C(=O)NC2CC2)cc1OC	none (no result: MEX-5 binding)
S=C1CN=C(c2ccccc2)c2cc(Cl)ccc2N1	V-ATPase pHluor 25
CN1C(=O)/C(=C/c2cccn2-c2ccc3ccccc3c2)C(=O)NC1=S	Granule exo inh 98

Screening results (PubChem)
